The structures appear in SMILES notation. “And” between values parts separate entries of the source, which are not always exact repeats. Equal values may be shown once. ± gives the standard deviation of the averaged measurements.

Mitochondrial superoxide data for 34 molecules are collected here from the supplement of paper PMC7393113.

The subject of this test is iBMDM (immortalised mouse bone-marrow-derived macrophages), LPS-stimulated. The test is described as follows: mitochondrial superoxide (MitoSOX fluorescence) fold increase over unstimulated control; higher = more LPS-induced mitochondrial ROS (less inhibition). The settings on record: inhibitor concentration: 500 nM, LPS: 100 ng/ml. Put shortly: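 Mitochondrial superoxide values are mean fold induction compared with untreated macrophages. Triplicate wells of immortalised mouse bone-marrow-derived macrophages in phenol-red-free 1% FCS/DMEM received kinase inhibitors (500 nM) for 30 min, then 1 μM MitoSox for 10 min, then LPS (100 ng/ml). Fluorescence (510/580 nm) was taken every 60 min for 4 h.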

For the molecule `O=C(Nc1ccc(OC(F)(F)F)cc1)c1sccc1NCc1ccnc2ccccc12`, the mitochondrial superoxide is, setting by setting: (time after LPS: 1 h) 1.21 ± 0.044; (time after LPS: 2 h) 1.2 ± 0.067; (time after LPS: 4 h) 1.25 ± 0.031.

Consider `O=C(NOCC(O)CO)c1cc(Br)c(F)c(F)c1Nc1ccc(I)cc1F` (configuration not stated), for which the mitochondrial superoxide worked out at 1.31 ± 0.033 (time after LPS: 1 h), 1.3 ± 0.054 (time after LPS: 2 h) and 1.34 ± 0.065 (time after LPS: 4 h).

For `CN(C)Cc1cccc(N=C(c2ccccc2)c2c(O)[nH]c3cc(C(N)=O)ccc23)c1`, the mitochondrial superoxide turned out to be 1.15 ± 0.031 (time after LPS: 1 h), 1.15 ± 0.052 (time after LPS: 2 h) and 1.26 ± 0.07 (time after LPS: 4 h).

Consider `COc1cc2nccc(Oc3ccc(NC(=O)Nc4cc(C)on4)c(Cl)c3)c2cc1OC` [Tivozanib (AV-951)], for which the mitochondrial superoxide (time after LPS: 1 h) stood at 1.14 ± 0.031, the mitochondrial superoxide (time after LPS: 2 h) is 1.17 ± 0.037 and the mitochondrial superoxide (time after LPS: 4 h) was 1.24 ± 0.024.

Consider `Cc1ccc(Nc2nccc(N(C)c3ccc4c(C)n(C)nc4c3)n2)cc1S(N)(=O)=O`, for which the mitochondrial superoxide (time after LPS: 1 h) came to 1.46 ± 0.059, the mitochondrial superoxide (time after LPS: 2 h) turned out to be 1.563 ± 0.0056 and the mitochondrial superoxide (time after LPS: 4 h) was 1.65 ± 0.11.

`CC(C)c1cnn2c(NCc3ccccc3)cc(NCCCCCCN)nc12`: the mitochondrial superoxide was 1.16 ± 0.054 (time after LPS: 1 h), 1.25 ± 0.025 (time after LPS: 2 h) and 1.47 ± 0.059 (time after LPS: 4 h).

Take `CNC(=O)CN1CCC(Oc2cc3c(Nc4cccc(Cl)c4F)ncnc3cc2OC)CC1` [AZD8931 (Sapitinib)]: the mitochondrial superoxide is 1.12 ± 0.041 (time after LPS: 1 h), 1.24 ± 0.048 (time after LPS: 2 h) and 1.37 ± 0.046 (time after LPS: 4 h).

Regarding `C=CC(=O)Nc1cc2c(Nc3ccc(F)c(Cl)c3)ncnc2cc1OCCCN1CCOCC1` [Canertinib (CI-1033)], the mitochondrial superoxide worked out at 1.59 ± 0.093 (time after LPS: 1 h), 1.55 ± 0.14 (time after LPS: 2 h) and 1.87 ± 0.084 (time after LPS: 4 h).

Consider `CC(C)NC[C@@H](C(=O)N1CCN(c2ncnc3c2[C@H](C)C[C@H]3O)CC1)c1ccc(Cl)cc1`, for which the mitochondrial superoxide was found to be 1.25 ± 0.045 (time after LPS: 1 h), 1.49 ± 0.11 (time after LPS: 2 h) and 1.7 ± 0.094 (time after LPS: 4 h).

As for `COc1cc(OC)c(/C=C/S(=O)(=O)Cc2ccc(OC)c(NCC(=O)O)c2)c(OC)c1`, the mitochondrial superoxide reads like this: (time after LPS: 1 h) 1.071 ± 0.0096; (time after LPS: 2 h) 1.15 ± 0.084; (time after LPS: 4 h) 1.23 ± 0.086.

Turning to `CCCS(=O)(=O)Nc1ccc(F)c(C(=O)c2c[nH]c3ncc(-c4ccc(Cl)cc4)cc23)c1F` [Vemurafenib (PLX4032, RG7204)], the mitochondrial superoxide runs as follows: (time after LPS: 1 h) 1.159 ± 0.0019; (time after LPS: 2 h) 1.16 ± 0.015; (time after LPS: 4 h) 1.17 ± 0.029.

On to `N#Cc1c(O)c2c(-c3ccc(-c4ccccc4O)cc3)csc2[nH]c1=O`, for which the mitochondrial superoxide by setting is: (time after LPS: 1 h) 1.3 ± 0.051; (time after LPS: 2 h) 1.43 ± 0.023; (time after LPS: 4 h) 1.52 ± 0.034.

For the molecule `C=CC(=O)Nc1ccc2ncnc(Nc3ccc(OCc4cccc(F)c4)c(Cl)c3)c2c1`, the mitochondrial superoxide (time after LPS: 1 h) was 1.18 ± 0.017, the mitochondrial superoxide (time after LPS: 2 h) is 1.204 ± 0.0092 and the mitochondrial superoxide (time after LPS: 4 h) worked out at 1.42 ± 0.13.

Regarding `CC(=O)c1c(C)c2cnc(Nc3ccc(N4CCNCC4)cn3)nc2n(C2CCCC2)c1=O`, the mitochondrial superoxide was 1.45 ± 0.032 (time after LPS: 1 h), 1.45 ± 0.037 (time after LPS: 2 h) and 1.49 ± 0.03 (time after LPS: 4 h).

`CNC(=O)c1nn(C)c2c1C(C)(C)Cc1cnc(Nc3ccc(N4CCN(C)CC4)cc3)nc1-2`: the mitochondrial superoxide (time after LPS: 1 h) came to 1.31 ± 0.016, the mitochondrial superoxide (time after LPS: 2 h) worked out at 1.38 ± 0.086 and the mitochondrial superoxide (time after LPS: 4 h) was 1.64 ± 0.064.

Consider `CN(c1ncccc1CNc1nc(Nc2ccc3c(c2)CC(=O)N3)ncc1C(F)(F)F)S(C)(=O)=O`, for which the mitochondrial superoxide was 1.27 and 1.06 (time after LPS: 1 h); 1.34 and 1.11 (time after LPS: 2 h); 1.63 and 1.11 (time after LPS: 4 h).

As to `Cc1ccc2nc(NCCN)c3ncc(C)n3c2c1`, the mitochondrial superoxide reads like this: (time after LPS: 1 h) 1.43 ± 0.036; (time after LPS: 2 h) 1.48 ± 0.027; (time after LPS: 4 h) 1.63 ± 0.047.

Molecule `CC1=C(C(=O)Nc2cc3cn[nH]c3cc2F)C(c2ccc(C(F)(F)F)cc2)CC(=O)N1` (configuration not stated) yielded a mitochondrial superoxide (time after LPS: 1 h) of 1.23 ± 0.085, a mitochondrial superoxide (time after LPS: 2 h) of 1.26 ± 0.033 and a mitochondrial superoxide (time after LPS: 4 h) of 1.35 ± 0.057.

Consider `C=CCc1ccc(O)c(-c2ccc(O)c(CC=C)c2)c1` [Honokiol], for which the mitochondrial superoxide reads like this: (time after LPS: 1 h) 1.24 ± 0.031; (time after LPS: 2 h) 1.31 ± 0.1; (time after LPS: 4 h) 1.39 ± 0.096.

As to `O=C1c2ccc(Nc3ccc(F)cc3F)cc2CCc2ccc(OC[C@H](O)CO)cc21` [Skepinone-L], the mitochondrial superoxide came to 1.43 ± 0.05 (time after LPS: 1 h), 1.41 ± 0.05 (time after LPS: 2 h) and 1.62 ± 0.049 (time after LPS: 4 h).

With `Fc1cc(-c2cccc3ncc(-c4cnn(C5CCNCC5)c4)nc23)cc(F)c1CN1CCOCC1`, the mitochondrial superoxide reads like this: (time after LPS: 1 h) 1.15 ± 0.05; (time after LPS: 2 h) 1.45 ± 0.13; (time after LPS: 4 h) 1.69 ± 0.04.

Turning to `COc1ccc2c(Oc3ccc(NC(=O)c4c(C)n(CC(C)(C)O)n(-c5ccccc5)c4=O)nc3)ccnc2c1`, the mitochondrial superoxide stood at 1.09 ± 0.031 (time after LPS: 1 h), 1.2 ± 0.034 (time after LPS: 2 h) and 1.391 ± 0.0084 (time after LPS: 4 h).

For `COc1cc(Nc2ncc(F)c(Nc3ccc4c(n3)N(COP(=O)(O)O)C(=O)C(C)(C)O4)n2)cc(OC)c1OC` [Fostamatinib (R788)], the mitochondrial superoxide by setting is: (time after LPS: 1 h) 1.29 ± 0.026; (time after LPS: 2 h) 1.429 ± 0.0045; (time after LPS: 4 h) 1.71 ± 0.034.

`Cc1nc(NC(=O)N2CCC[C@H]2C(N)=O)sc1-c1ccnc(C(C)(C)C(F)(F)F)c1` came in with a mitochondrial superoxide (time after LPS: 1 h) of 1.3 ± 0.032, a mitochondrial superoxide (time after LPS: 2 h) of 1.46 ± 0.052 and a mitochondrial superoxide (time after LPS: 4 h) of 1.7 ± 0.057.

For the molecule `COc1cc2ncnc(Nc3cccc(Cl)c3)c2cc1OC` [AG-1478 (Tyrphostin AG-1478)], the mitochondrial superoxide reads like this: (time after LPS: 1 h) 1.11 ± 0.082; (time after LPS: 2 h) 1.54 ± 0.039; (time after LPS: 4 h) 1.65 ± 0.057.

Consider `CNC(=O)c1ccccc1Sc1ccc2c(/C=C/c3ccccn3)n[nH]c2c1` [Axitinib], for which the mitochondrial superoxide turned out to be 1.77 ± 0.17 (time after LPS: 1 h), 1.78 ± 0.17 (time after LPS: 2 h) and 1.8 ± 0.058 (time after LPS: 4 h).

For the molecule `Cn1c(=O)n(-c2ccc(C(C)(C)C#N)cc2)c2c3cc(-c4cnc5ccccc5c4)ccc3ncc21` [BEZ235 (NVP-BEZ235, Dactolisib)], the mitochondrial superoxide is, setting by setting: (time after LPS: 1 h) 1.47 ± 0.087; (time after LPS: 2 h) 1.47 ± 0.084; (time after LPS: 4 h) 1.61 ± 0.076.

In the case of `CCN1CCN(Cc2ccc(-c3cc4c(N[C@H](C)c5ccccc5)ncnc4[nH]3)cc2)CC1`, the mitochondrial superoxide runs as follows: (time after LPS: 1 h) 1.08 ± 0.019; (time after LPS: 2 h) 1.11 ± 0.04; (time after LPS: 4 h) 1.25 ± 0.081.

Regarding `Cc1ccc(Nc2nccc(N(C)c3ccc4c(C)n(C)nc4c3)n2)cc1S(N)(=O)=O` [Pazopanib], the mitochondrial superoxide was determined as 1.19 ± 0.042 (time after LPS: 1 h), 1.13 ± 0.082 (time after LPS: 2 h) and 1.26 ± 0.015 (time after LPS: 4 h).

`N#C/C(=C(/N)Sc1ccc(N)cc1)c1ccccc1C(F)(F)F`: the mitochondrial superoxide came out at 1.35 ± 0.024 (time after LPS: 1 h), 1.42 ± 0.092 (time after LPS: 2 h) and 1.506 ± 0.0063 (time after LPS: 4 h).

For the molecule `C#Cc1cccc(Nc2ncnc3cc(OCCOC)c(OCCO)cc23)c1`, the mitochondrial superoxide was 1.16 ± 0.089 (time after LPS: 1 h), 1.2 ± 0.038 (time after LPS: 2 h) and 1.3 ± 0.14 (time after LPS: 4 h).

As to `CCN1C(=CC(C)=O)Sc2ccc(OC)cc21`, the mitochondrial superoxide by setting is: (time after LPS: 1 h) 1.417 ± 0.014; (time after LPS: 2 h) 1.44 ± 0.089; (time after LPS: 4 h) 1.63 ± 0.1.

`CCN1CCN(Cc2ccc(Nc3ncc(F)c(-c4cc(F)c5nc(C)n(C(C)C)c5c4)n3)nc2)CC1` returned a mitochondrial superoxide (time after LPS: 1 h) of 1.13 ± 0.056, a mitochondrial superoxide (time after LPS: 2 h) of 1.25 ± 0.02 and a mitochondrial superoxide (time after LPS: 4 h) of 1.36 ± 0.022.

On to `C=CC(=O)Nc1ccc2ncnc(Nc3cccc(Br)c3)c2c1`, for which the mitochondrial superoxide came to 1.12 ± 0.053 (time after LPS: 1 h), 1.29 ± 0.027 (time after LPS: 2 h) and 1.3 ± 0.061 (time after LPS: 4 h).
